Laboratory results as given in article PMC10668032, “Altered binding affinity of SIX1-Q177R correlates with enhanced WNT5A and WNT pathway effector expression in Wilms tumor”.
The full ranking holds about 33,000 sequences; the median of “e-score” is about -0.05, and the highest 2% start at about 0.38. The full list was thinned out, with the highest values kept by preference.

target: T1, SIX1-Q177R homeodomain (human, UniProt Q15475 108-198, Q177R); test: universal protein binding microarray; Universal all-10-mer PBM (8x60K, AMADID 030236), 300 nM GST-tagged protein, Alexa Fluor 488 anti-GST; buffer, salt, pH and temperature not stated (as in Berger); high values mean tight binding; conditions: protein: ivt; tags: N-terminal GST; dsDNA, one strand shown
T1 sequence: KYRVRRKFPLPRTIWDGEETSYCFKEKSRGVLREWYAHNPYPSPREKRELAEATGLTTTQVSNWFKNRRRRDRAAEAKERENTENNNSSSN
Outline: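 Binding of GST-tagged homeodomains is given as 8-mer E-scores from the Universal PBM Analysis Suite. The proteins were produced by in vitro transcription/translation, quantified by anti-GST western blot against a recombinant GST standard curve, and applied in duplicate at 300 nM final concentration to universal 'all 10-mer' protein binding microarrays (8×60K format).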

**Q.** For GTGTTGTA, which binding signal is on record?
**A.** 0.389 ± 0.00682 E-score

**Q.** Which binding signal does the source give for CACCGCTC here?
**A.** 0.27 ± 0.013 E-score

**Q.** For GCGGACAC, which binding signal is on record?
**A.** 0.406 ± 0.0139 E-score

**Q.** For TCGGTGCA, which binding signal is on record?
**A.** 0.232 ± 0.0114 E-score

**Q.** With AGGATACC as the sequence, how does the binding signal read?
**A.** 0.337 ± 0.0124 E-score

**Q.** ACGCACGA was tested. Which binding signal did it give?
**A.** 0.277 ± 0.005 E-score

**Q.** For ACTCCATG, which binding signal is on record?
**A.** 0.212 ± 0.0247 E-score

**Q.** With GGATACTA as the sequence, how does the binding signal read?
**A.** 0.152 ± 0.0189 E-score

**Q.** Which binding signal does the source give for ACCCAACA here?
**A.** 0.251 ± 0.0117 E-score

**Q.** With ACACCTCG as the sequence, how does the binding signal read?
**A.** 0.453 ± 0.00735 E-score

**Q.** With CTCTTACA as the sequence, how does the binding signal read?
**A.** 0.183 ± 0.018 E-score

**Q.** How did the binding signal turn out when ACCCCTAG was run?
**A.** 0.208 ± 0.00908 E-score

**Q.** With GACACCTA as the sequence, how does the binding signal read?
**A.** 0.463 ± 0.00697 E-score

**Q.** How did the binding signal turn out when ACACTGGG was run?
**A.** 0.412 ± 0.0164 E-score

**Q.** With CATTGGGG as the sequence, how does the binding signal read?
**A.** 0.162 ± 0.00379 E-score

**Q.** Which binding signal does the source give for CACTCTGC here?
**A.** 0.187 ± 0.0156 E-score

**Q.** How did the binding signal turn out when AACACCTG was run?
**A.** 0.44457 ± 0.000354 E-score

**Q.** CCGCGCGG was tested. Which binding signal did it give?
**A.** 0.172 ± 0.0537 E-score

**Q.** For ACCTCGGG, which binding signal is on record?
**A.** 0.273 ± 0.0151 E-score

**Q.** With CGATGTAC as the sequence, how does the binding signal read?
**A.** 0.254 ± 0.0159 E-score

**Q.** With CTCGACCC as the sequence, how does the binding signal read?
**A.** 0.182 ± 0.0618 E-score

**Q.** How did the binding signal turn out when AACACGCG was run?
**A.** 0.36 ± 0.0195 E-score

**Q.** How did the binding signal turn out when ACGTGTGC was run?
**A.** 0.16 ± 0.0249 E-score

**Q.** For CGTATACG, which binding signal is on record?
**A.** 0.153 ± 0.0218 E-score

**Q.** For CACCGTTC, which binding signal is on record?
**A.** 0.3236 ± 0.00306 E-score

**Q.** For AACACCTA, which binding signal is on record?
**A.** 0.444 ± 0.00846 E-score

**Q.** For GTGTAACA, which binding signal is on record?
**A.** 0.445 ± 0.00891 E-score

**Q.** How did the binding signal turn out when GCACCCAC was run?
**A.** 0.194 ± 0.0207 E-score

**Q.** CCGGTATA was tested. Which binding signal did it give?
**A.** 0.183 ± 0.0142 E-score

**Q.** With ACGATACC as the sequence, how does the binding signal read?
**A.** 0.3575 ± 0.00339 E-score

**Q.** GCACCCTA was tested. Which binding signal did it give?
**A.** 0.226 ± 0.0182 E-score

**Q.** Which binding signal does the source give for CGACCCCG here?
**A.** 0.255 ± 0.0544 E-score

**Q.** With GATCACAC as the sequence, how does the binding signal read?
**A.** 0.324 ± 0.0116 E-score

**Q.** How did the binding signal turn out when CCCAAACG was run?
**A.** 0.169 ± 0.00462 E-score

**Q.** For GGGTCAAA, which binding signal is on record?
**A.** 0.171 ± 0.0267 E-score

**Q.** For ACTCCGTG, which binding signal is on record?
**A.** 0.253 ± 0.00334 E-score

**Q.** For ACCAGGTG, which binding signal is on record?
**A.** 0.217 ± 0.0167 E-score

**Q.** For ACACCGCT, which binding signal is on record?
**A.** 0.4659 ± 0.00251 E-score

**Q.** How did the binding signal turn out when AGATTACA was run?
**A.** 0.23 ± 0.00802 E-score

**Q.** For CCACCTCC, which binding signal is on record?
**A.** 0.159 ± 0.00267 E-score

**Q.** Which binding signal does the source give for CACCCCAC here?
**A.** 0.355 ± 0.0406 E-score

**Q.** For ACAAGGGT, which binding signal is on record?
**A.** 0.21 ± 0.00286 E-score

**Q.** For CACCGTCC, which binding signal is on record?
**A.** 0.276 ± 0.00535 E-score

**Q.** Which binding signal does the source give for ACTACACG here?
**A.** 0.4206 ± 0.00315 E-score

**Q.** For ACCGTGTA, which binding signal is on record?
**A.** 0.4376 ± 0.00046 E-score

**Q.** With AGGTGTTG as the sequence, how does the binding signal read?
**A.** 0.448 ± 0.00602 E-score

**Q.** For CGTGTACA, which binding signal is on record?
**A.** 0.427 ± 0.00703 E-score

**Q.** With ACGCCGGG as the sequence, how does the binding signal read?
**A.** 0.16 ± 0.00711 E-score

**Q.** Which binding signal does the source give for ACCCCCGG here?
**A.** 0.305 ± 0.0423 E-score

**Q.** How did the binding signal turn out when GGGTTTAA was run?
**A.** 0.232 ± 0.0257 E-score

**Q.** How did the binding signal turn out when ACCTCACG was run?
**A.** 0.153 ± 0.0322 E-score

**Q.** How did the binding signal turn out when GTACCCCA was run?
**A.** 0.247 ± 0.0214 E-score

**Q.** How did the binding signal turn out when TGTCGACA was run?
**A.** 0.25 ± 0.0489 E-score

**Q.** ACACCTCT was tested. Which binding signal did it give?
**A.** 0.467 ± 0.0079 E-score

**Q.** How did the binding signal turn out when GACACTCC was run?
**A.** 0.43377 ± 0.000417 E-score

**Q.** How did the binding signal turn out when ACACGGTA was run?
**A.** 0.385 ± 0.0298 E-score

**Q.** For CACGCATC, which binding signal is on record?
**A.** 0.168 ± 0.00731 E-score

**Q.** With CACCTTTC as the sequence, how does the binding signal read?
**A.** 0.195 ± 0.00584 E-score

**Q.** Which binding signal does the source give for CCCTCTAC here?
**A.** 0.205 ± 0.0116 E-score

**Q.** Which binding signal does the source give for CTGTTACA here?
**A.** 0.238 ± 0.0173 E-score

**Q.** For ATGAACAC, which binding signal is on record?
**A.** 0.4 ± 0.0197 E-score

**Q.** With ATGGGGTG as the sequence, how does the binding signal read?
**A.** 0.342 ± 0.0155 E-score

**Q.** Which binding signal does the source give for CCGGGTTA here?
**A.** 0.2 ± 0.024 E-score

**Q.** Which binding signal does the source give for AAGTGTGA here?
**A.** 0.188 ± 0.0231 E-score

**Q.** CACGGATC was tested. Which binding signal did it give?
**A.** 0.279 ± 0.0122 E-score

**Q.** For ACGGACAC, which binding signal is on record?
**A.** 0.41 ± 0.0174 E-score

**Q.** How did the binding signal turn out when AACCTACA was run?
**A.** 0.192 ± 0.0148 E-score

**Q.** With GTTACACA as the sequence, how does the binding signal read?
**A.** 0.267 ± 0.0166 E-score

**Q.** With GGGGTCAC as the sequence, how does the binding signal read?
**A.** 0.29 ± 0.0253 E-score

**Q.** Which binding signal does the source give for CACTTAGC here?
**A.** 0.179 ± 0.029 E-score

**Q.** With ACACTGCT as the sequence, how does the binding signal read?
**A.** 0.339 ± 0.0327 E-score

**Q.** With AGTGGATC as the sequence, how does the binding signal read?
**A.** 0.216 ± 0.0109 E-score

**Q.** With GCCGATCC as the sequence, how does the binding signal read?
**A.** 0.19 ± 0.00748 E-score

**Q.** CCCCACCG was tested. Which binding signal did it give?
**A.** 0.228 ± 0.054 E-score

**Q.** For CCCCGGCC, which binding signal is on record?
**A.** 0.233 ± 0.0259 E-score

**Q.** With GGTACACA as the sequence, how does the binding signal read?
**A.** 0.322 ± 0.0315 E-score

**Q.** With AACACGTT as the sequence, how does the binding signal read?
**A.** 0.272 ± 0.0421 E-score

**Q.** With ACATGGTG as the sequence, how does the binding signal read?
**A.** 0.33 ± 0.0163 E-score

**Q.** CCCCTCAA was tested. Which binding signal did it give?
**A.** 0.161 ± 0.0276 E-score

**Q.** Which binding signal does the source give for CACTTCAC here?
**A.** 0.154 ± 0.0408 E-score

**Q.** With AGTACCCC as the sequence, how does the binding signal read?
**A.** 0.2867 ± 0.00256 E-score

**Q.** For ACCCCGCG, which binding signal is on record?
**A.** 0.254 ± 0.0276 E-score

**Q.** AGGGTAAC was tested. Which binding signal did it give?
**A.** 0.176 ± 0.0073 E-score

**Q.** How did the binding signal turn out when CCCGGGAG was run?
**A.** 0.189 ± 0.00274 E-score

**Q.** Which binding signal does the source give for GTGCACAC here?
**A.** 0.271 ± 0.021 E-score

**Q.** With AACACTGC as the sequence, how does the binding signal read?
**A.** 0.375 ± 0.0233 E-score

**Q.** AGACACTA was tested. Which binding signal did it give?
**A.** 0.343 ± 0.00686 E-score
